Results filed as inconclusive are left out. Calls of active or inactive are those of the source. Unless noted, the call rests on the fitted dose curve; in most records, active means well fitted curve in the direction sought with a large enough effect in the repeat runs; inconclusive means weak or mixed curves; inactive means no such curve, though single readings can be large; an effect the other way counts as inactive or inconclusive.
Target: Androgen receptor (Homo sapiens) (UniProt P10275)
Sequence (P10275 whole entry, looked up): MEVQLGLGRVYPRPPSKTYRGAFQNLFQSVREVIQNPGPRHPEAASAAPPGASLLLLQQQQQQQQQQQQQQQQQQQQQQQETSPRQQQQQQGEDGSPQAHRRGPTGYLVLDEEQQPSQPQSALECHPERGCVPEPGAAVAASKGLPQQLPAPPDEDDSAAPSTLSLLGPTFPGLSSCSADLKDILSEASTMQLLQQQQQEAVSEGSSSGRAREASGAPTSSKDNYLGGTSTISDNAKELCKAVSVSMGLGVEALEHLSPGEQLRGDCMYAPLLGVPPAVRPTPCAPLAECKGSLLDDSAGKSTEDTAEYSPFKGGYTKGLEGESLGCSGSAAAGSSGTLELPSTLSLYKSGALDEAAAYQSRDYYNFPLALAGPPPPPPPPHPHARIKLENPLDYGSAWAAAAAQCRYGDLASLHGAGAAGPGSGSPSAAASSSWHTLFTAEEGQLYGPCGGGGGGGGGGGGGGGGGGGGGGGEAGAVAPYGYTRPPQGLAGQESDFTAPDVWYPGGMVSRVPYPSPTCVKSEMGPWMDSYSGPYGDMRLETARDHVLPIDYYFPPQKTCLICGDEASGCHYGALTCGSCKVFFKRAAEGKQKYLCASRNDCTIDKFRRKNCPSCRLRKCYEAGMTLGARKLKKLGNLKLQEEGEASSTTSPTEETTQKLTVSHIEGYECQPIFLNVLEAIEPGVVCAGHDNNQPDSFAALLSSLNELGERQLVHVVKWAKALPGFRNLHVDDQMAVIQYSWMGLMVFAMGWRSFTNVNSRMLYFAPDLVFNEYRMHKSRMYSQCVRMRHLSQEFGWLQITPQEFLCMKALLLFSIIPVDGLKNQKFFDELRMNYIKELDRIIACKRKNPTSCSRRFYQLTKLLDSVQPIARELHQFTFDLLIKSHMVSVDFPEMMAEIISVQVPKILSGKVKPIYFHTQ
Assay: qHTS assay to identify small molecule agonists of the androgen receptor (AR) signaling pathway (AID 743036; active means well fitted activation curve with a large enough effect in the signal ratio in the repeat runs, with a control signal flat, not every such curve was filed as active; the % refers to the signal ratio)
Settings: HEK293 AR-UAS-bla GripTite, beta-lactamase FRET ratio, 16 h; series mostly up to 62.4 µM; activation: at the top concentration
Method in brief: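 Quantitative HTS of the Tox21 10K library in HEK293 cells bearing a stably integrated UAS-controlled beta-lactamase reporter. Compound exposure lasted 16 h at 37C. Reporter activity was detected by FRET substrate fluorescence after 2 h at room temperature.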
With `Oc1ccc(Cl)c2cccnc12` the “activation” value was 0.433% (inactive). In the case of `Cc1cc(C)cc(N)c1`, the “activation” value was 0.437% [at 79.1 µM] (inactive). For `NC(=O)c1ccncc1`, the “activation” value was -3.16% [at 79.1 µM] (inactive). With `Cc1cscn1` the “activation” value was 13.1% (inactive). For `C=C(C)[C@@H]1CCC2=CCC[C@@H](C)[C@]2(C)C1`, the “activation” value was 4.56% (inactive). In the case of `C1COC1`, the “activation” value was 4.62% (inactive). For `O=C(/C=C/c1ccccc1)OCCc1ccccc1`, the “activation” value was -6.81% (inactive).

Target: Androgen receptor (Homo sapiens) (UniProt P10275)
Assay: qHTS assay to identify small molecule agonists of the androgen receptor (AR) signaling pathway using the MDA cell line (AID 743040; further: nearly all actives have a fitted effect of over 20% in size)
Settings: MDA-kb2 AR-luc cells, MMTV luciferase, 16 h, hits give high values; series mostly up to 70.3 µM; activity change: at the top concentration
Method in brief: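 Luciferase read-out, ONE-Glo, 30 min RT. Cells: MDA-kb2 AR-luc, MMTV promoter with AR and GR response elements. Compound exposure 16 h, 37C, 0% CO2, after 5 h pre-incubation. qHTS agonist mode.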
In the case of `Oc1ccc(Cl)c2cccnc12`, the “activity change” value was -2.24% (inactive). For `Cc1cc(C)cc(N)c1`, the “activity change” value was 1.65% [at 95 µM] (inactive). In the case of `NC(=O)c1ccncc1`, the “activity change” value was 0.895% [at 95 µM] (inactive). In the case of `Cc1cscn1`, the “activity change” value was 0.981% (inactive). With `C=C(C)[C@@H]1CCC2=CCC[C@@H](C)[C@]2(C)C1` the “activity change” value was -0.185% (inactive). In the case of `COc1cc(C(=O)NC2CCN(C)CC2)ccc1Nc1ncc2c(n1)N(C1CCCC1)CC(F)(F)C(=O)N2C`, the “activity change” value was -7.5% (inactive). In the case of `O=C(OC(=O)c1ccccc1)c1ccccc1`, the “activity change” value was 1.16% [at 95 µM] (inactive). With `O=C(/C=C/c1ccccc1)OCCc1ccccc1` the “activity change” value was 6.61% (inactive). For `NC1[C@H]2CN(c3nc4c(cc3F)c(=O)c(C(=O)O)cn4-c3ccc(F)cc3F)C[C@@H]12` (stereo partly drawn), the “activity change” value was 0.199% (inactive). In the case of `CC[C@]1(O)C[C@H]2CN(CCc3c([nH]c4ccccc34)[C@@](C(=O)OC)(c3cc4c(cc3OC)N(C=O)[C@H]3[C@@](O)(C(=O)OC)[C@H](OC(C)=O)[C@]5(CC)C=CCN6CC[C@]43[C@@H]65)C2)C1`, the “activity change” value was -5.33% (inactive).

Test system: not listed separately
Assay: qHTS assay to identify small molecule antagonists of the androgen receptor (AR) signaling pathway using the MDA cell line - cell viability counter screen (AID 743041; further: nearly all actives have a fitted effect of over 45% in size; further: potency means the concentration at half of the fitted maximal effect)
Settings: MDA-kb2 viability, CellTiter-Fluor, 16 h, cells co-treated with R1881 androgen agonist; series mostly up to 70.3 µM; viability change, negative = cytotoxic: at the top concentration
Method in brief: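 Cytotoxicity counter screen: MDA-kb2 AR-luc cells, compound + R1881, 16 h, 37C, 0% CO2; CellTiter-Fluor added at 15.5 h, fluorescence read after 30 min.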
With `Cc1ccccc1S` the “viability change, negative = cytotoxic” value was 1.46% (inactive). With `COc1ncnc(NS(=O)(=O)c2ccc(N)cc2)c1OC` the “viability change, negative = cytotoxic” value was -4.19% (inactive). In the case of `Cc1cc(C)cc(N)c1`, the “viability change, negative = cytotoxic” value was 7.28% [at 95 µM] (inactive). In the case of `NC(=O)c1ccncc1`, the “viability change, negative = cytotoxic” value was -12.8% [at 95 µM] (inactive). In the case of `Cc1cscn1`, the “viability change, negative = cytotoxic” value was 0.444% (inactive). For `C=C(C)[C@@H]1CCC2=CCC[C@@H](C)[C@]2(C)C1`, the “viability change, negative = cytotoxic” value was -8.37% (inactive). In the case of `COc1cc(C(=O)NC2CCN(C)CC2)ccc1Nc1ncc2c(n1)N(C1CCCC1)CC(F)(F)C(=O)N2C`, the Potency was 62.8 µM (active). With `CCC(C)COC(C)=O` (stereo not drawn) the “viability change, negative = cytotoxic” value was -6.78% (inactive). For `CCCCCCCCCI`, the “viability change, negative = cytotoxic” value was -0.839% [at 95 µM] (inactive). With `O=C(/C=C/c1ccccc1)OCCc1ccccc1` the “viability change, negative = cytotoxic” value was 7.21% (inactive). For `NC1[C@H]2CN(c3nc4c(cc3F)c(=O)c(C(=O)O)cn4-c3ccc(F)cc3F)C[C@@H]12` (stereo partly drawn), the “viability change, negative = cytotoxic” value was -8.26% (inactive).

Target: Androgen receptor (Homo sapiens) (UniProt P10275)
Assay: qHTS assay to identify small molecule antagonists of the androgen receptor (AR) signaling pathway using the MDA cell line (AID 743042; further: nearly all actives have a fitted effect of over 55% in size; further: potency means the concentration at half of the fitted maximal effect)
Settings: MDA-kb2 AR-luc, MMTV luciferase, R1881 antagonist, 16 h; series mostly up to 70.3 µM; activity change, negative = inhibition: at the top concentration
Method in brief: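 MDA-kb2 breast carcinoma cells carrying MMTV-luciferase (AR/GR responsive) were co-treated with compounds and the agonist R1881 for 16 h at 37C. Inhibition read as ONE-Glo luminescence; CellTiter-Fluor fluorescence measured in parallel for cytotoxicity.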
In the case of `Oc1ccc(Cl)c2cccnc12`, the Potency was 9.44 µM (active). For `Cc1cc(C)cc(N)c1`, the “activity change, negative = inhibition” value was -4.69% [at 95 µM] (inactive). With `NC(=O)c1ccncc1` the “activity change, negative = inhibition” value was -0.0186% [at 95 µM] (inactive). With `Cc1cscn1` the “activity change, negative = inhibition” value was 4.53% (inactive). For `C=C(C)[C@@H]1CCC2=CCC[C@@H](C)[C@]2(C)C1`, the “activity change, negative = inhibition” value was -10.4% (inactive). In the case of `O=C(OC(=O)c1ccccc1)c1ccccc1`, the “activity change, negative = inhibition” value was 1.54% [at 95 µM] (inactive). For `C1COC1`, the “activity change, negative = inhibition” value was 6.89% (inactive). With `O=C(/C=C/c1ccccc1)OCCc1ccccc1` the “activity change, negative = inhibition” value was 77% (inactive). With `NC1[C@H]2CN(c3nc4c(cc3F)c(=O)c(C(=O)O)cn4-c3ccc(F)cc3F)C[C@@H]12` (stereo partly drawn) the “activity change, negative = inhibition” value was 66.9% (inactive). In the case of `CC[C@]1(O)C[C@H]2CN(CCc3c([nH]c4ccccc34)[C@@](C(=O)OC)(c3cc4c(cc3OC)N(C=O)[C@H]3[C@@](O)(C(=O)OC)[C@H](OC(C)=O)[C@]5(CC)C=CCN6CC[C@]43[C@@H]65)C2)C1`, the “activity change, negative = inhibition” value was -6.08% (inactive).
On the % scale 0 is the no-effect control and ±100 the full control effect.
